Out of some 2,400 compounds screened, about 220 (9.2%) were called active.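 How the source made its calls: active means signal change above the mean of dofetilide-free buffer controls plus 3 SD, so a positive margin; inactive means the rest.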 The entries come from a sample that favours actives as a whole.
Assay: nonspecific flux effects in parental CHO-K1, confirmation, counter-screen for hERG block protection project, cell-based, CHO-K1 parental line, FluxOR thallium flux (AID 1839);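 further: compounds applied alone with no dofetilide to cells lacking hERG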
Conditions: CHO-K1 parental cells, FluxOR thallium flux fluorescence; at 10 µM

SMILES	signal change vs control minus 3*SD hit threshold (margin above threshold, higher = more increase)
CCCCN1C(=O)/C(=C/c2ccc(N3CCCCCC3)cc2)C(=O)NC1=S	-36% (inactive)
CC/C(=C\C=C\[C@@H]1C=C[C@@H]2CCC[C@H]2[C@@H]1C(=O)c1ccc[nH]1)[C@@H]1O[C@@H]([C@@H](C)C(=O)O)CC[C@@H]1C	83% (active)
CN1C(=O)/C(=C/c2ccc(Cl)s2)C(=O)NC1=S	-29.5% (inactive)
Cc1ccc(/C=C2\C(=O)NC(=S)N(c3ccc(F)cc3)C2=O)s1	-30.1% (inactive)
O=c1c2cc(Br)ccc2[nH]c(=S)n1-c1ccccc1	-20.2% (inactive)
